# According to PubChem BioAssay (Tox21):
# Records with an inconclusive call do not appear. Calls of active or inactive are those of the source. Unless noted, calls follow the shape of the dose curve; as a rule, active = well fitted cell-killing curve with a large enough effect in the repeat runs; inconclusive = weak or mixed curves, or effect the other way; inactive = no such curve, though single readings can be large or run the other way.
# Target: Vitamin D3 receptor (Homo sapiens) (UniProt P11473)
# Assay: qHTS assay to identify small molecule agonists of the vitamin D receptor (VDR) signaling pathway (AID 743222; calls by dose curve)
# Conditions: HEK293T VDR-UAS-bla, beta-lactamase FRET ratio, 16 h; series mostly up to 63.5 µM; activation: at the top concentration
# Procedure, shortened: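 Tox21 cell reporter format: VDR-bla line, 16 h compound exposure in 5% CO2 at 37C, then fluorescence intensity after 2 h with LiveBLAzer B/G FRET substrate.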
# % is scaled to controls: 0 for no effect and ±100 for the full control effect.
# Sequence of Vitamin D3 receptor (Homo sapiens) (P11473 whole entry, looked up): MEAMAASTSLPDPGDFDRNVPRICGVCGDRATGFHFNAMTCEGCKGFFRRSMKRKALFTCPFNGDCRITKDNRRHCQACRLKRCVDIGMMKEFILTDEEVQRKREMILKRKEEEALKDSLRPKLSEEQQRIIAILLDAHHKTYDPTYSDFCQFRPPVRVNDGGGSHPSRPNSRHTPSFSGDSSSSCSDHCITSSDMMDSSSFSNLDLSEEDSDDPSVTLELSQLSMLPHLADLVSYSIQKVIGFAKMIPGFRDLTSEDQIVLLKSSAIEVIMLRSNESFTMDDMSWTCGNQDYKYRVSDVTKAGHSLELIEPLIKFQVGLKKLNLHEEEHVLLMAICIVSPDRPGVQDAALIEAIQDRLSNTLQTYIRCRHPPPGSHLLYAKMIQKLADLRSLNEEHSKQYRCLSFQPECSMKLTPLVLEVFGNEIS
row,Compound,activation
1,O=[N+]([O-])c1ccc(F)c(Cl)c1,-4.12% (inactive)
2,CCCC[P+](C)(CCCC)CCCC,-7.58% [at 81.1 µM] (inactive)
3,Cc1nc2n(c(=O)c1CCN1CCC(c3noc4cc(F)ccc34)CC1)CCCC2,-0.978% (inactive)
4,O[C@@H]([C@H](O)[C@H](O)CBr)[C@H](O)CBr,-0.929% (inactive)
5,O=C(O)c1ccc2cc(C(=O)O)ccc2c1,7.91% [at 81.1 µM] (inactive)
6,O=[N+]([O-])c1ccc(O)cc1C(F)(F)F,4.07% (inactive)
7,C=Cc1cccc(C)c1,2.78% (inactive)
8,CCc1cccc(CC)c1NC(=O)CN(CC(=O)O)CC(=O)O,9.5% (inactive)
9,CCCc1ccc(OCC(=O)N2CCN(C(=O)COc3ccc(CCC)cc3OC)CC2)c(OC)c1,-14.2% (inactive)
10,CCCCCCCC,1.29% (inactive)
11,COC1=C(OC)C(=O)C(CCCCCCCCCCO)=C(C)C1=O,-0.914% (inactive)
12,CC(C)CCOC(=O)/C=C/c1ccccc1,2.38% [at 81.1 µM] (inactive)
13,COc1ccc(-c2coc3cc(O)ccc3c2=O)cc1,-5.61% (inactive)
14,Oc1cc(Cl)cc(Cl)c1Cl,-11.1% [at 81.1 µM] (inactive)
15,Cc1ccc(-c2ccccc2)cc1,-4.46% (inactive)
16,C/C=C/C=C/COC(=O)C(C)C,-13.4% (inactive)
17,C=CC(C)(CCC=C(C)C)OC=O (stereo not drawn),7.87% (inactive)
18,CC(CO)Oc1ccccc1 (stereo not drawn),1.44% [at 81.1 µM] (inactive)
19,CC(C)=CCC1=C(O)c2ccccc2C(=O)C1=O,0.0296% (inactive)
20,OC12N=C(c3ccccc3)SC1Cc1cc(Cl)ccc12 (stereo not drawn),-5.77% (inactive)
21,O=C(O)c1cc(=O)c2ccccc2o1,-3.53% (inactive)
22,CC(=O)c1ccc(C(C)=O)cc1,-0.632% [at 81.1 µM] (inactive)
23,CC[N+](CC)(CC)CCOC(=O)C(C1CCCC1)C1CCCC1,-6.67% (inactive)

# Target: Vitamin D3 receptor (Homo sapiens) (UniProt P11473)
# Assay: qHTS assay to identify small molecule antagonists of the vitamin D receptor (VDR) signaling pathway (AID 743223; active = well fitted inhibition curve with a large enough effect in the signal ratio in the repeat runs, not every such curve was filed as active; the % refers to the signal ratio)
# Conditions: VDR-UAS-bla HEK293T, beta-lactamase FRET ratio, 16 h; series mostly up to 61 µM; activity change, negative = inhibition: at the top concentration
# Procedure, shortened: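 Antagonist mode: compound added to VDR-bla cells alongside agonist 1alpha,25-dihydroxyvitamin D3 (3 nM final), incubation 16 h at 37C. Read-out is LiveBLAzer FRET fluorescence, 2 h at room temperature.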
row,Compound,"activity change, negative = inhibition"
1,O=[N+]([O-])c1ccc(F)c(Cl)c1,3.44% (inactive)
2,CCCC[P+](C)(CCCC)CCCC,-13% [at 78.8 µM] (inactive)
3,Cc1ccc(O)c(O)c1,-28.9% (inactive)
4,O=C(O)c1ccc2cc(C(=O)O)ccc2c1,3.42% [at 78.8 µM] (inactive)
5,O=[N+]([O-])c1ccc(O)cc1C(F)(F)F,21.7% (inactive)
6,O=c1[nH]c2ccccc2n1CCCN1CCN(C(c2ccccc2)c2ccccc2)CC1,-2.53% (inactive)
7,C=Cc1cccc(C)c1,-13.1% (inactive)
8,O=C(/C=C/c1ccc(O)c(O)c1)O[C@@H](C(=O)O)[C@@H](OC(=O)/C=C/c1ccc(O)c(O)c1)C(=O)O,-1.55% (inactive)
9,CCc1cccc(CC)c1NC(=O)CN(CC(=O)O)CC(=O)O,3.97% (inactive)
10,CCCc1ccc(OCC(=O)N2CCN(C(=O)COc3ccc(CCC)cc3OC)CC2)c(OC)c1,-0.254% (inactive)
11,CCCCCCCC,1.22% (inactive)
12,CCCCN(CCCC)CC(O)c1cc(Cl)cc2c1-c1ccc(Cl)cc1/C2=C/c1ccc(Cl)cc1 (stereo not drawn),-13.5% (inactive)
13,Oc1cc(Cl)cc(Cl)c1Cl,2.6% [at 78.8 µM] (inactive)
14,C/C=C/C=C/COC(=O)C(C)C,-7.04% (inactive)
15,C=CC(C)(CCC=C(C)C)OC=O (stereo not drawn),7.28% (inactive)
16,CC(CO)Oc1ccccc1 (stereo not drawn),-2.04% [at 78.8 µM] (inactive)
17,CC(C)=CCC1=C(O)c2ccccc2C(=O)C1=O,-2.24% (inactive)
18,OC12N=C(c3ccccc3)SC1Cc1cc(Cl)ccc12 (stereo not drawn),8.96% (inactive)
19,O=C(O)c1cc(=O)c2ccccc2o1,-1.7% (inactive)
20,CC[N+](CC)(CC)CCOC(=O)C(C1CCCC1)C1CCCC1,9.07% (inactive)

# Test system: not listed separately
# Assay: qHTS assay to identify small molecule agonists of the vitamin D receptor (VDR) signaling pathway - cell viability counter screen (AID 743224); also: nearly all actives have a fitted effect of over 50% in size
# Conditions: VDR-bla HEK293T viability, CellTiter-Glo luminescence, 16 h; series mostly up to 62.6 µM; activity change, negative = cytotoxicity: at the top concentration
# Procedure, shortened: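 CellTiter-Glo viability readout on VDR-bla cells, measured after 16 h of compound treatment at 37C in the same wells.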
row,Compound,"activity change, negative = cytotoxicity"
1,O=[N+]([O-])c1ccc(F)c(Cl)c1,7.97% (inactive)
2,CCCC[P+](C)(CCCC)CCCC,-6.36% [at 81.1 µM] (inactive)
3,Cc1nc2n(c(=O)c1CCN1CCC(c3noc4cc(F)ccc34)CC1)CCCC2,-1.65% (inactive)
4,O[C@@H]([C@H](O)[C@H](O)CBr)[C@H](O)CBr,6.47% (inactive)
5,O=C(O)c1ccc2cc(C(=O)O)ccc2c1,1.64% [at 81.1 µM] (inactive)
6,CCCCCCOC(=O)C(C)CC (stereo not drawn),0.663% (inactive)
7,O=c1[nH]c2ccccc2n1CCCN1CCN(C(c2ccccc2)c2ccccc2)CC1,-19.9% (inactive)
8,C=Cc1cccc(C)c1,-0.0847% (inactive)
9,O=C(/C=C/c1ccc(O)c(O)c1)O[C@@H](C(=O)O)[C@@H](OC(=O)/C=C/c1ccc(O)c(O)c1)C(=O)O,5.39% (inactive)
10,CCc1cccc(CC)c1NC(=O)CN(CC(=O)O)CC(=O)O,7.28% (inactive)
11,CCO[C@@H]1O[C@H](C(COCc2ccccc2)OCc2ccccc2)[C@H](OCc2ccccc2)[C@H]1O (stereo partly drawn),13.4% (inactive)
12,CCCCCCCC,4.17% (inactive)
13,COc1ccc(-c2coc3cc(O)ccc3c2=O)cc1,4.63% (inactive)
14,Cc1ccc(-c2ccccc2)cc1,-19.8% (inactive)
15,CCCCCCCCCCOC(=O)c1ccccc1C(=O)OCCCCCCCC,2.23% (inactive)
16,C=CC(C)(CCC=C(C)C)OC=O (stereo not drawn),4.23% (inactive)
17,CC(CO)Oc1ccccc1 (stereo not drawn),-3.77% [at 81.1 µM] (inactive)
18,CC(C)=CCC1=C(O)c2ccccc2C(=O)C1=O,-16% (inactive)
19,OC12N=C(c3ccccc3)SC1Cc1cc(Cl)ccc12 (stereo not drawn),-4.88% (inactive)
20,CC(C)(C)CC(C)(C)c1ccc(Nc2ccc(C(C)(C)CC(C)(C)C)cc2)cc1,10.9% [at 5.95 µM] (inactive)
21,NC(=O)c1cccc([N+](=O)[O-])c1,5.09% (inactive)

# Test system: not listed separately
# Assay: qHTS assay to identify small molecule antagonists of the vitamin D receptor (VDR) signaling pathway - cell viability counter screen (AID 743225); also: nearly all actives have a fitted effect of over 50% in size; also: potency is read from the fitted curve at half-maximal effect
# Conditions: VDR-bla HEK293T viability, CellTiter-Glo luminescence, 16 h; series mostly up to 61 µM; viability change, negative = cytotoxic: at the top concentration
# Procedure, shortened: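 Cytotoxicity counter screen read by CellTiter-Glo luminescence (30 min, room temperature) in the same wells as the VDR-bla antagonist readout. HEK 293T VDR-UAS-bla cells had 16 h at 37C with compound and 3 nM (final) 1-alpha,25-dihydroxyvitamin D3, then 2 h with FRET substrate.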
Compound,"viability change, negative = cytotoxic",Potency
COC(=O)c1ccccc1OC,4.12% (inactive),–
c1cnccn1,9.41% [at 78.8 µM] (inactive),–
O=[N+]([O-])c1ccc(F)c(Cl)c1,9.19% (inactive),–
CCCC[P+](C)(CCCC)CCCC,-10.9% [at 78.8 µM] (inactive),–
Cc1nc2n(c(=O)c1CCN1CCC(c3noc4cc(F)ccc34)CC1)CCCC2,0.125% (inactive),–
O[C@@H]([C@H](O)[C@H](O)CBr)[C@H](O)CBr,-0.966% (inactive),–
[Cu+],-9.47% (inactive),–
Cc1ccc(O)c(O)c1,-21.1% (inactive),–
O=C(O)c1ccc2cc(C(=O)O)ccc2c1,11.6% [at 78.8 µM] (inactive),–
CCCCCCOC(=O)C(C)CC (stereo not drawn),-20.4% (inactive),–
O=c1[nH]c2ccccc2n1CCCN1CCN(C(c2ccccc2)c2ccccc2)CC1,0.0176% (inactive),–
C=Cc1cccc(C)c1,3.1% (inactive),–
CCc1cccc(CC)c1NC(=O)CN(CC(=O)O)CC(=O)O,3.26% (inactive),–
CCO[C@@H]1O[C@H](C(COCc2ccccc2)OCc2ccccc2)[C@H](OCc2ccccc2)[C@H]1O (stereo partly drawn),-11.1% (inactive),–
CCCc1ccc(OCC(=O)N2CCN(C(=O)COc3ccc(CCC)cc3OC)CC2)c(OC)c1,-14.4% (inactive),–
CCCCCCCC,1.48% (inactive),–
COC1=C(OC)C(=O)C(CCCCCCCCCCO)=C(C)C1=O,–,23.9 µM (active)
CC(C)CCOC(=O)/C=C/c1ccccc1,6.2% [at 78.8 µM] (inactive),–
COc1ccc(-c2coc3cc(O)ccc3c2=O)cc1,-22.5% (inactive),–
Oc1cc(Cl)cc(Cl)c1Cl,-5.65% [at 78.8 µM] (inactive),–
C/C=C/C=C/COC(=O)C(C)C,-13% (inactive),–
CCCCCCCCCCOC(=O)c1ccccc1C(=O)OCCCCCCCC,-18.6% (inactive),–
C=CC(C)(CCC=C(C)C)OC=O (stereo not drawn),4.74% (inactive),–
OC12N=C(c3ccccc3)SC1Cc1cc(Cl)ccc12 (stereo not drawn),5.39% (inactive),–
O=C(O)c1cc(=O)c2ccccc2o1,6.82% (inactive),–
CC(=O)c1ccc(C(C)=O)cc1,-0.338% [at 78.8 µM] (inactive),–
CC[N+](CC)(CC)CCOC(=O)C(C1CCCC1)C1CCCC1,0.829% (inactive),–
CC(C)(C)CC(C)(C)c1ccc(Nc2ccc(C(C)(C)CC(C)(C)C)cc2)cc1,20.6% [at 6.95 µM] (inactive),–
NC(=O)c1cccc([N+](=O)[O-])c1,-0.422% (inactive),–
